# From PubChem BioAssay
# E coli Lon inh: inhibits E. coli Lon protease | P0A9M0 | purified E. coli Lon protease, fluorescence polarization | inhibition, % at 7.94 µM | 0.42% of 360,000 active | AID 602123; in the data active means inhibition above about 13%, passing the limit was not always enough;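 further: 0% = enzyme with probe and DMSO and 100% = no enzyme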
# Keap1-Nrf2 PPI: disrupts human Keap1 binding to Nrf2 peptide. inhibition, % at 9.4 µM. AID 504523. Keap1 Kelch-Nrf2 peptide fluorescence polarization, 1536-well. 0.15% of 340,000 active. Q14145; in the data active means inhibition above about 12%;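 further: human Keap1 Kelch domain with fluorescein labeled Nrf2 9mer peptide probe; 0% = neutral control wells and 100% = peptide positive control; higher means more block of Keap1 binding to Nrf2 peptide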
# Target sequence (Q14145 whole entry, looked up, the tested form may be a part): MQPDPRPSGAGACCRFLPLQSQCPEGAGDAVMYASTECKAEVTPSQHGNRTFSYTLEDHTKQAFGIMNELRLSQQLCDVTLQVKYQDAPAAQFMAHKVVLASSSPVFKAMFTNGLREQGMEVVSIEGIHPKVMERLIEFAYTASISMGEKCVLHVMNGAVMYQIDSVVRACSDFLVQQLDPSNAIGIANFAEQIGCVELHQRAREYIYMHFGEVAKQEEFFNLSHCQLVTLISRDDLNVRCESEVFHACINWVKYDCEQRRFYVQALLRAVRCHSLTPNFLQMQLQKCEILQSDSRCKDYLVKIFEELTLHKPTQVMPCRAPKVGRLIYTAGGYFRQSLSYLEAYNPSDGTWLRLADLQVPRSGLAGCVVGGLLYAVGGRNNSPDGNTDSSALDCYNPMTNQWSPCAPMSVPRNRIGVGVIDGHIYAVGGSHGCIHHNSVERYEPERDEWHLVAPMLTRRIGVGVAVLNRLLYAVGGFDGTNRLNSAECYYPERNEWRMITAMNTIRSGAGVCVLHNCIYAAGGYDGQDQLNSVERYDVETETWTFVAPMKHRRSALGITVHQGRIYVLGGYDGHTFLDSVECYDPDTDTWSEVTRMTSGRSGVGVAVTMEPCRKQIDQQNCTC
# Cardiac RTF inh: cardiac RTF calcium desensitization. 0.12% of 340,000 active. inhibition, % at 7.15 µM. IANBD-labeled cardiac RTF, Ca2+ fluorescence;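 active means inhibition above the mean inhibition of all tested compounds plus 3 SD, cut at about 17% in these data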;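 further: assay run at fixed EC70 calcium of 1.6 mM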
# cardiac RTF act: cardiac RTF calcium sensitization. P19429+P45379. activation, % at 7.2 µM. 0.24% of 340,000 active. IANBD-labeled TnC RTF fluorescence at EC20 calcium; 0% EC20 calcium, 100% full calcium;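 active means activation above the mean over all tested compounds plus 3 SD, cut at about 30% in these data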;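 further: rise in fluorescence read as greater calcium sensitivity of cardiac thin filaments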
# C-LANA FP: inhibitors of KSHV LANA C-terminal domain DNA binding | MBP-C-LANA/FAM-LBS DNA binding, fluorescence polarization | inhibition, % at 9 µM | 0.078% of 340,000 active;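 active means highest replicate inhibition at or above 60% at 9 µM, even if other replicates fall short; inactive means all replicates below 60% inhibition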;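 further: 0% = neutral control wells and 100% = 4 µM acridine orange control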
# The depositor's hits bear a star; i = inactive; . = not tested or not shown; + = active, no number. Rows were chosen to be rich in hits. Some 0.82% of all compounds tested hit in one or more screens of this group.
SMILES,E coli Lon inh,Keap1-Nrf2 PPI,Cardiac RTF inh,cardiac RTF act,C-LANA FP
CN1C2CCC1/C(=C/c1cccn1C)C(=O)/C2=C\c1cccn1C,-148,-262,-290,367*,-78
CCCCn1c(SC(C)C(N)=O)nc2cc(C(=O)OC)ccc2c1=O (stereo not given),11,-4,-21,-3,0
O=C(CC1C(=O)N(c2ccc(Cl)cc2)C(=S)N1CCc1ccncc1)Nc1ccc(F)cc1 (stereo not given),5,-5,1,39*,0
CCN(CC)CCOC(=O)c1ccc(NC(=O)CCCN2C(=O)/C(=C/c3cccs3)SC2=S)cc1,-24,-6,-4,3,-1
CN(C)NC(=S)Nc1ccc(Cl)cc1,0,-3,0,2,0
COc1ccc(N/C=C2\C(=O)CCc3c2oc2cc(Cl)c(O)c(Cl)c32)cc1,-5,-2,-28,100*,3
O=C(NC(=S)NNS(=O)(=O)c1ccccc1)c1ccc([N+](=O)[O-])cc1,6,1,9,9,0
c1ccc(Cc2c(C3CCCCC3)nc3c4ccccc4ccn23)cc1,-12,.,.,.,.
C[C@H](CO)N1C[C@H](C)[C@@H](CN(C)Cc2cccnc2)Oc2cc(-c3cccnc3)ccc2S1(=O)=O,8,.,.,.,.
O=C(Cn1nc(-c2ccccc2)c2ccccc2c1=O)Nc1cccnc1,-2,-2,-3,1,0
CCCCC1(C)NC(=O)N(CC(=O)Nc2cc(S(=O)(=O)N3CCOCC3)ccc2Cl)C1=O (stereo not given),-10,2,2,-3,1
Cc1cc(C=C2C(=O)c3ccccc3C2=O)c(C)n1-c1ccccc1,-15,2,-15,45*,2
CCN(CC)c1ccc(/C=c2\sc3nc4ccccc4n3c2=O)c(O)c1,-94,-8,-81,53*,2
CCN(CC)c1ccc2cc(-c3nc4ccccc4n3C)c(=O)oc2c1,-173,-6,-188,102*,4
CCOC(=O)C1=NOC2(C1)C(=O)Nc1ccc(OC)cc12 (stereo not given),-5,.,.,.,.
O=C(COC(=O)c1c2c(nc3ccccc13)/C(=C/c1ccco1)CC2)NC1CCCC1,3,2,17*,-7,1
CN1/C(=C\C=C2/SC(=S)N(CC(=O)O)C2=O)C(C)(C)c2ccccc21,-313,-400,i,773*,-95
O=C1CC(c2ccc(F)cc2)C(n2cncn2)C(O)=C1C1NCCc2ccccc21 (stereo not given),1,0,-16,-2,1
COc1ccc2cc(C(=O)N/N=C/c3sc4ccccc4c3O)ccc2c1,i,-20,-135,109*,-8
Cc1ccc(CNC(=O)CCn2cc(-c3ccc(C)cc3)nc2CCN)cc1,4,-7,-15,1,0
O=C1CN(S(=O)(=O)c2cccc(C(=O)O)c2)c2ccccc2N1,4,-1,0,0,0
CCOc1ccc(Nc2ccc(N)c(S(=O)(=O)O)c2)cc1,1,7,-2,-3,88*
COc1ccc(CC(=O)OCc2cc3ccccc3[nH]c2=O)cc1,-9,3,-7,-3,4
N#CC1(NC(=O)COC(=O)C2=COCCO2)CCCCC1,-3,194*,-185,8,.
COc1ccc(CCNC(=O)c2c(N)no[n+]2[O-])cc1OC,1,0,-2,6,80*
SMILES,E coli Lon inh,Keap1-Nrf2 PPI,Cardiac RTF inh,cardiac RTF act,C-LANA FP
CN(NC(=O)CN1C(=O)c2ccccc2C1=O)C1=NS(=O)(=O)c2ccccc21,-9,2,-9,-10,-2
CN1CCS/C1=C\C=C1/SC(=S)N(CC(=O)O)C1=O,i,-424,-315,268*,-95
O=c1c(O)c(-c2cccs2)oc2ccc(Cl)cc12,-70,0,-85,36*,0
O=C(NCC1CCCCC1)c1cc([N+](=O)[O-])ccc1N1CCOCC1,1,-7,7,-3,1
Cc1ccccc1C1=C/C(=C(\SS/C(C(=O)c2ccc(OCC(=O)O)c(Cl)c2Cl)=C2\C=C(c3ccccc3C)SS2)C(=O)c2ccc(OCC(=O)O)c(Cl)c2Cl)SS1,-8,5,-14,-44,100*
O=C(COc1ccc(Br)cc1Cl)NC(=S)N1CCc2ccccc21,-4,1,-9,-4,1
N#CC1=C(N)SC(N)=C(C#N)C1Cc1ccccc1,-275,-24,-73,43*,-5
O=C(CC1CCCC1)N1CCN(S(=O)(=O)c2ccccc2)CC1,2,-44,-125,33*,.
O=C(NCC1CCCO1)c1cccc2c1C(=O)c1ccc(N3CCC(Cc4ccccc4)CC3)cc1S2(=O)=O (stereo not given),-185,0,-162,61*,6
O=C(O)c1ccccc1NS(=O)(=O)c1cccc(-n2sc3ccccc3c2=O)c1,14,7,7,-3,2
COc1cc(C2C(C#N)=C(N)OC3=C2C(=O)CCC3)c([N+](=O)[O-])cc1OC (stereo not given),50*,9,-6,13,59
Nc1cc(S(=O)(=O)O)cc([N+](=O)[O-])c1O,-3,-3,-7,-5,81*
CC1CCN(C(=O)C(=O)c2cn(CC(=O)N3CCCCCC3)c3ccccc23)CC1,5,0,3,-3,3
CCN(CC)c1ccc2cc(-c3nnc(-c4ccccc4)o3)c(=O)oc2c1,-434,-42,i,705*,10
N#CC1=C(N)C(C#N)(C#N)C(c2cccnc2)C2CC(c3ccccc3)CC=C12 (stereo not given),18*,0,-21,3,11
O=C(NCCCCNC(=O)C1CCCC1)C1CCCC1,1,-6,-5,4,0
O=C(CN1CCN(S(=O)(=O)c2ccccc2F)CC1)Nc1ccnn1C1CCCC1,-2,-2,-13,2,0
CC(C)CN(C(=O)C1CCC1)c1c(N)n(Cc2ccccc2)c(=O)[nH]c1=O,9,0,-4,1,-1
CN(C)c1ccc2c(c1)OC(N)=C(C#N)C2c1cccc(F)c1 (stereo not given),-232,-28,-121,73*,0
O=C(Cc1ccccc1)Nc1ccnn1C1CCN(Cc2nccs2)CC1,-4,-5,-4,0,0
Cc1cccc(Nc2nc(N)c([N+](=O)[O-])c(NCc3ccccc3)n2)c1,6,+,.,.,.
O=c1[nH][nH]c2c1[C@H](CCc1cccc(Cl)c1)O[C@H](C1CCCC1)C2,2,.,.,.,.
O=C(Nc1ccccc1F)C(=Cc1sc(N2CCOCC2)nc1-c1ccccc1)C(=O)Nc1ccccc1F,-20,-7,-9,30*,54
COc1ccc(OC)c(/C=C2/Sc3ccccc3C2=O)c1,-221,-5,-60,37*,1
COc1cccc(NS(=O)(=O)c2ccc3c(c2)C2C=CCC2C(c2ccc(C(=O)O)cc2)N3)c1 (stereo not given),5,7,11,-22,104*
Cc1[nH]c2ccc3ncccc3c2c1C,-9,-5,-8,8,-2
Cc1nn(CC(=O)N2CCN(c3cccc(C(F)(F)F)c3)CC2)c(=O)c2cccn12,9,-2,-2,4,1
